Bioassay records (PubChem)
This is a sample that favours compounds with a hit; in the whole collection about 2.9% have one here.
ADAM10 inh: inhibitors of human ADAM10. actives 0.62% (n = 370,000). inhibition, % at 7 µM. recombinant ADAM10, EDANS/DABCYL FRET peptide cleavage, 3 h. O14672;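 active = inhibition above a per-campaign cutoff equal to the mean of compounds falling between control-based bounds plus 3 SD, cut at about 20% in these data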;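 note: 0% = DMSO wells while the 100% control is not disclosed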
Target sequence (O14672 214-748 limits assumed): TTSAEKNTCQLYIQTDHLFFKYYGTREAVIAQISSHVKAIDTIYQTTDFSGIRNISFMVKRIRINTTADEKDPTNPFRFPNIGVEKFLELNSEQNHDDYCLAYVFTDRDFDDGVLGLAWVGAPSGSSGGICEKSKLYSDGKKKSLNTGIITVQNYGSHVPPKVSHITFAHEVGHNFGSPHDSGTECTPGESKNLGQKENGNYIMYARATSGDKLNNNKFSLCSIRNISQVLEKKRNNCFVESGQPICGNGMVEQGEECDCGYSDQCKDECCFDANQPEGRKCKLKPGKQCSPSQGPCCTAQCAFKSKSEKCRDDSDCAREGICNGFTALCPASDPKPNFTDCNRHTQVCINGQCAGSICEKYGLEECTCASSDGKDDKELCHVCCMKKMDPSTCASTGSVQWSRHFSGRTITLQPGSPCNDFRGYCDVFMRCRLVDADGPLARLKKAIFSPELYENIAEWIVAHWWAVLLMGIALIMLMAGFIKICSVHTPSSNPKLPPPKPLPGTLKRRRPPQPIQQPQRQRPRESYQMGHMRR
PLC-gamma1 inh: PLC-gamma1 (human) inhibition, primary screen. purified PLC-gamma1, fluorogenic substrate, fluorescence. P19174. actives 0.84% (n = 370,000). AID 720700. inhibition, % at 12.2 µM; in the data active = inhibition above about 9.5%
KLK7 zymogen act: activators of human kallikrein-7 zymogen; P49862; purified proKLK7, EDANS-DABCYL substrate fluorescence; 100% is mature enzyme control, 0% vehicle; activation, % at 7 µM; actives 0.9% (n = 370,000);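 active = activation above the mean of all tested compounds plus 3 SD, computed per campaign excluding outliers beyond control limits, cut at about 13% in these data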
PLCb3 inh: PLC-beta3 (human) inhibition, primary screen; Q01970; Purified PLC-beta3, fluorogenic substrate, fluorescence; inhibition, % at 12.2 µM; actives 0.18% (n = 370,000); in the data active = inhibition above about 11%;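 note: 0% = median of compound wells on plate and 100% = full blocker control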
ADAM17 inh: inhibits human ADAM17. P78536. inhibition, % at 6.95 µM. AID 720648. recombinant ADAM17, EDANS/DABCYL FRET peptide cleavage. actives 0.83% (n = 370,000);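 active = inhibition above the mean of compounds lying between control limits plus 3 SD, set per campaign, cut at about 8.5% in these data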;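 note: 0% = DMSO-only wells as the low control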
proKLK7 act conf: confirmation of human kallikrein-7 zymogen activators; shares compounds with KLK7 zymogen act; purified proKLK7, EDANS-DABCYL substrate fluorescence; scaled: vehicle 0, mature enzyme 100; activation, % at 7 µM; actives 68% (n = 3,200);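 active = activation, as change over the incubation, above the mean of all tested compounds plus 3 SD, cut at about 13% in these data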
EDANS-DABCYL int: fluorescence interference counter-screen for KLK7 activators | shares compounds with KLK7 zymogen act | EDANS-DABCYL substrate fluorescence interference, no enzyme, 4 h; solvent 0%, active enzyme control 100% | activation, % at 7 µM | actives 80% (n = 3,200);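 active = activation above the all-compound mean plus 3 SD, ignoring values outside control-based bounds, cut at about 4.8% in these data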;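 note: value is the 4 h activation minus the activation read at time zero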
Starred values were filed as active, the others as inactive; i = inactive; · = no result given.

SMILES	ADAM10 inh	PLC-gamma1 inh	KLK7 zymogen act	PLCb3 inh	ADAM17 inh	proKLK7 act conf	EDANS-DABCYL int
CCOC(=O)c1nn(-c2ccc3c(c2)CCN3C(C)=O)cc1O	i	i	175*	i	i	-4	19*
CCOP(=O)(OCC)/C(C#N)=C/c1cc(OC)ccc1OC	-89	-144	42*	-205	-33	39*	39*
COc1ccc(NC(=O)N(C)[C@H]2C[C@H]3c4[nH]c5ccccc5c4CCN3C(=O)[C@H]2[C@H](C)O)cc1	i	i	88*	i	i	8	9.5*
COc1cccc2c3c(c(C)nc12)CC(C)O3 (stereo not given)	-268	-147	48*	-197	-105	8	12*
O=c1cc(C(F)(F)F)c2sc(N3CCCCC3)nc2[nH]1	i	-173	38*	-203	-370	2	10*
CCOC(=O)C1=C(C)N(CCC(=O)O)C(=O)NC1c1ccccc1Cl (stereo not given)	5	4	0	0	-4	·	·
CS(=O)(=O)Cc1ccc(C(=O)N2CCN(C(=O)c3cccs3)CC2)cc1	-12	-3	-1	0	-2	·	·
O=C(NCC12CC3CC(CC(C3)C1)C2)c1nc2ncccn2n1	5	3	-1	2	0	·	·
N=c1c(C(=O)NC2CCCC2)cc2c(=O)n3ccccc3nc2n1CCN1CCOCC1	i	-198	3	-256	-264	·	·
CCC(N=c1cc(-c2ccc(OC)c(OC)c2)oc2ccc(C)cc12)C(=O)O (stereo not given)	i	i	19*	i	-163	29*	26*
O=C(O)c1cccc2c1C(=O)c1ccccc1-2	2	-1	0	-7	-1	·	·
CC(=O)Oc1ccc(C2(C)CC(C)(C)NC(=S)N2C)c(OC(C)=O)c1 (stereo not given)	1	1	0	-7	-1	·	·
O=C(NCC(c1ccco1)N1CCCC1)c1cccc(S(=O)(=O)N2CCOCC2)c1 (stereo not given)	-10	-7	1	-19	-5	·	·
O=C(O)CSc1cccc2cccnc12	i	-202	-4	-270	-131	·	·
CCCOc1ccccc1N1C(=O)CC(N(O)c2ccccc2)C1=O (stereo not given)	-6	-3	47*	-2	1	29*	31*
CCOC(=O)CSc1nnc(CNC(=O)c2ccc(S(=O)(=O)N3CCOCC3)cc2)n1C	4	-1	0	1	0	·	·
Cc1nnc(NC(=O)c2cc(-c3ccco3)nc3ccccc23)s1	-248	i	24*	i	-74	4	9.9*
COc1ccc(CNCc2c(O)c(Cl)cc3c(C)c(C)c(=O)oc23)c(OC)c1	i	i	32*	i	i	74*	78*
Cc1c2c(n3c(nc4ccccc43)c1C#N)N(CCCN(C)C)CC2	i	-389	63*	i	-321	2	7.4*
CCC1(C)Cc2ccccc2-c2nc(NCCO)[nH]c(=O)c21 (stereo not given)	i	i	23*	i	i	-24	-31
Cc1nnc(NC(=O)c2ccc(-c3ccc([N+](=O)[O-])cc3)o2)s1	-5	-14	0	-22	-3	·	·
O=C(COC(=O)c1ccc(S(=O)(=O)N2CCCC2)cc1)Nc1ccccc1	2	2	0	-18	2	·	·
C=CCn1c(C)cc(-c2csc(NCC)n2)c1C	-7	-42	-1	-47	-4	·	·
O=C(Nc1ccc2nsnc2c1)NC1CCCCC1	i	i	21*	i	-166	28*	29*
O=c1nc2ccc(Cl)cn2c2ccc(S(=O)(=O)N3CCOCC3)cc12	i	i	20*	i	-496	70*	78*
SMILES	ADAM10 inh	PLC-gamma1 inh	KLK7 zymogen act	PLCb3 inh	ADAM17 inh	proKLK7 act conf	EDANS-DABCYL int
O=C(NNC(=O)c1cc(-c2ccccc2)nc2ccccc12)c1csc(N2CCOCC2)n1	-3	-2	0	-13	-2	·	·
COc1ccc(-c2c(NC(=O)C(C)C)n(C)c3ccccc3c2=O)cc1	-438	-251	16*	-364	-143	18*	20*
COc1cc(/C=C/C(=O)OCC(=O)Nc2ccc3c(c2)OCCO3)ccc1OCC#N	-253	-30	38*	-37	-22	128*	110*
CCOCCCNC(=O)C(c1ccc(Cl)cc1)N1CCC2(CC1)OCCO2 (stereo not given)	8	7	0	4	2	·	·
CCC(C)NC(=O)c1cc2cc3ccc(OC)cc3nc2s1 (stereo not given)	i	-312	30*	-344	i	3	5.7*
CN(C)c1ccc(C2Nc3ccccc3C(=O)N2NS(C)(=O)=O)cc1 (stereo not given)	-366	-345	22*	-434	-130	5	5.9*
OC(c1cccc(F)c1)c1ncc(-c2ccc(C(F)(F)F)cc2)[nH]1 (stereo not given)	4	2	0	0	3	·	·
CCN(CC)S(=O)(=O)c1ccc2nc(SC)sc2c1	1	1	0	1	4	·	·
O=C(NCCO)Nc1ccc2nsnc2c1	i	i	22*	i	-150	40*	41*
CN1c2ccccc2Oc2nnc(Cl)cc21	i	i	13*	i	-206	28*	34*
CC1CN(Cc2c(O)ccc3c(=O)c(-c4ccccc4Cl)coc23)CC(C)O1 (stereo not given)	i	i	90*	i	-370	26*	30*
O=C(O)CNC(=O)CC1S/C(=N/N=C/c2ccccc2O)NC1=O (stereo not given)	-52	-105	21*	-121	-19	34*	41*
CCCOc1ccc2cc(-c3ccccn3)c(=O)oc2c1	i	i	25*	i	i	55*	67*
CCOC(=O)c1cc(OC(C)=O)c2ccc(OC)c(OC)c2c1	-256	i	14*	i	-68	-50	-50
COc1ccc(-n2c(=S)[nH]c3cc(C(=O)NCCCN4CCOCC4)ccc3c2=O)c(OC)c1	2	-1	0	0	-2	·	·
CCN(CC)Cc1c(O)ccc2c(=O)c(-c3ccccc3OC)coc12	i	i	85*	i	i	51*	74*
COc1ccc(-c2cc(=O)oc3cc(OCC(=O)N(C)C)ccc23)cc1	-28	-81	4	-93	-11	·	·
Cc1ccc(-c2cc(C(=O)N3CC(C)OC(C)C3)c3ccccc3n2)o1 (stereo not given)	i	i	46*	i	i	65*	66*
CNS(=O)(=O)c1ccc2c3c(cccc13)C(=O)N2	i	i	49*	i	-341	61*	72*
O=C(COc1ccccc1C(=O)O)Nc1ccc(SC(F)F)cc1	3	-10	0	0	3	·	·
